Source: PubChem (several laboratories)
Plk1 PBD FP: Plk1 polo box domain binding inhibitors, primary screen, biochemical, fluorescence polarization; AID 693, 2007; Plk1 PBD phosphopeptide binding; inhibition, %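 (tested at about 20 µM)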; Serine/threonine-protein kinase PLK1 (Homo sapiens), P53350; actives 0.13% (n = 97,000); in the data active = inhibition above about 34%, passing the limit was not always enough
CYP2C9 inhib: blockers of cytochrome P450 2C9 activity – biochemical, luminescence, ADME assay, primary screen. inhibition, % at 5 µM. CYP2C9 Supersomes, luciferin-H conversion. actives 20% (n = 96,000). P11712;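 active = blocking of liver enzyme CYP2C9 beyond about 50% at 5 µM, limit read from the data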
Target sequence (P11712 whole entry, looked up): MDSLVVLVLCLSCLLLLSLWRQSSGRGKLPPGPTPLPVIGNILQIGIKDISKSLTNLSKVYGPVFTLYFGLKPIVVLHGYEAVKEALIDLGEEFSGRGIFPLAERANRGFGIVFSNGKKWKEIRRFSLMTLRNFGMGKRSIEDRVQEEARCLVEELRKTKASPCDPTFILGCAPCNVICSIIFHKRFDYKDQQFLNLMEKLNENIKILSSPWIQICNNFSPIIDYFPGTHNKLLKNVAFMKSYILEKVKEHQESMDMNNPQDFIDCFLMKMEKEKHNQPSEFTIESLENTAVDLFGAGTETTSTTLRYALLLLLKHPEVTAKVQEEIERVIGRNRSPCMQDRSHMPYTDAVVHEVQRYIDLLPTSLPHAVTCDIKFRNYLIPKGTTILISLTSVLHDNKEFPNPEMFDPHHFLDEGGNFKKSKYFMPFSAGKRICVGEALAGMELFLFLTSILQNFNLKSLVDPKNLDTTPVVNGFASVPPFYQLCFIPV
CYP2C19 activ: human CYP2C19 activators, primary screen, biochemical, luminescence | Cytochrome P450 2C19 (Homo sapiens), P33261 | recombinant CYP2C19, luciferin-H EGE luminescence; hits give high values; 0 = fully inhibited enzyme, 1 = untreated enzyme | 96,000 tested, under 10 active | activation factor at 5 µM;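 active = activation factor of at least 2 at 5 µM in the primary screen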;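 also: 0 = wells with 2.5 mM tranylcypromine and 1 = vehicle-only wells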
PLK1 kinase inh: human PLK1 kinase inhibitors, primary screen, biochemical, TR-FRET; Serine/threonine-protein kinase PLK1 (Homo sapiens), P53350; recombinant PLK1 kinase, TR-FRET peptide phosphorylation; inhibition, % at 10 µM; actives 0.53% (n = 97,000); AID 619, 2007;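 active = inhibition of 50% or more in the single-concentration screen; inactive = inhibition below 50%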;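 also: 0% = DMSO max control and 100% = H-89 dihydrochloride min control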
CYP2C19 inh: blockers of cytochrome P450 2C19 activity – biochemical, luminescence, ADME assay, primary screen; actives 21% (n = 96,000); CYP2C19 Supersomes, luciferin-H EGE luminescence, 30 min; AID 778, 2007; P33261; inhibition, % at 5 µM;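 active = CYP2C19 inhibition above a set limit at 5 µM in the primary screen, cut at about 50% in these data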;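 also: plate controls were negative control wells for no effect and 2.5 mM tranylcypromine positive control for full effect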
CYP2C9 activ: human CYP2C9 activators, primary screen, biochemical, luminescence; actives 1.4% (n = 96,000); AID 1024, 2008; activation factor at 5 µM; recombinant CYP2C9, luciferin-H conversion; hits give high values; factor 1 = untreated enzyme, 0 = blocked;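 active = activation factor of 2 or more for CYP2C9 at a 5 µM dose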;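 also: 0 = sulfaphenazole-blocked wells and 1 = vehicle-only wells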
The depositor's hits bear a star; nt = no result given. This is a sample that favours compounds with a hit; in the whole collection about 28% have one here.

SMILES	Plk1 PBD FP	CYP2C9 inhib	CYP2C19 activ	PLK1 kinase inh	CYP2C19 inh	CYP2C9 activ
COCCNC(=O)CSc1nc2ccccc2c2nc(C)nn12	-18.9	3.8	0.9	-10.2	5.1	1
COc1cccc(CNC(=O)CN(C)S(=O)(=O)c2cnc[nH]2)c1	11.0	78.9*	0	-6.6	98.7*	0.2
Cn1nnnc1Sc1ncnc2scc(-c3ccccc3)c12	nt	66.5*	0.5	nt	45.9	0.3
COc1cccc(C(CC(=O)NCc2ccco2)NS(=O)(=O)c2ccc(C)cc2)c1OC (centres undefined)	nt	34.8	0.2	nt	80.6*	0.7
CCC(C)[C@H](NC(=O)Nc1cccc(OC)c1)C(=O)OC (some centres undefined)	22.3	11.1	0.5	-7.2	54.7*	0.9
CC(=O)N1CCc2cc(S(=O)(=O)NCCN3CCC(C)CC3)ccc21	-20.6	2.8	0.5	-40.4	50.8*	1
COC(=O)c1cc(C(=O)Nc2cc(C)ccn2)cc([N+](=O)[O-])c1	-38.0	26.1	0.9	-2.2	12.7	0.7
CCOc1ccc(NCC(=O)Nc2ccc(C)cc2C)cc1	4.7	8.2	0.9	-10.1	10.7	0.9
Cc1c(NC(=O)/C(C#N)=C/C2CC=CCC2)c(=O)n(-c2ccccc2)n1C (centres undefined)	-10.7	-0.7	1.1	-7.6	-12.2	1
COC(=O)c1sc2ncccc2c1OCc1ccccc1Cl	-5.5	28.0	0.8	-2.3	20.7	0.7
CC(C)Oc1cccc(C(=O)NC(=S)Nc2cccc(C(F)(F)F)c2)c1	-13.4	-70.8	1	0.9	-3.6	1.7
O=C(NCc1ccccc1)c1csc2c1CCCCC2	-8.9	-304.0	0.6	-0.5	35.2	4*
Cc1ccc2oc(-c3cccc(NC(=O)c4cc(-n5cnnc5)ccc4Cl)c3)nc2c1	-6.3	nt	nt	-16.9	nt	nt
O=C(CN1CCN(C(=O)N2CCCCC2)CC1)Nc1ccc(F)cc1	-8.0	8.8	1	-12.8	1.3	0.9
CCc1nc(SCc2nc3ccccc3[nH]2)c2oc3ccccc3c2n1	11.2	98.4*	0	-3.1	99.9*	0
CC(=O)c1cnc2nc(C(F)(F)F)nn2c1C	-14.7	-10.2	1	-10.1	-1.0	1.1
COC(=O)C(C)Sc1nc2c(c(-c3ccc(OC)cc3)c1C#N)-c1ccccc1C2=O (centres undefined)	-10.0	nt	nt	-6.3	nt	nt
CCOC(=O)N1CCN(C(=O)C(NS(=O)(=O)c2cccc3nsnc23)c2ccccc2)CC1 (centres undefined)	-10.9	72.7*	1.1	-5.8	-8.8	0.3
O=C(COc1ccc(Cl)cc1)NCc1nnc(SCC(=O)N2CCCc3ccccc32)o1	-5.8	17.6	1	-7.3	-2.9	0.8
CC1=CC(C)C(/C=N/n2cnnc2)C(C)C1 (centres undefined)	0.3	nt	nt	-6.3	nt	nt
CCCc1nnc(NC(=O)c2c(O)c3cccc4c3n(c2=O)CCC4)s1	nt	35.7	0.9	nt	12.3	0.6
CC(C)(C)C(=O)NC1(C(F)(F)F)C(=O)Nc2c1c(=O)[nH]c(=O)n2Cc1ccco1 (centres undefined)	nt	-2.2	1.1	nt	-8.4	1
C(=N\n1cnnc1)/c1ccc(N2CCOCC2)cc1	-18.8	65.4*	0.1	-4.3	87.9*	0.3
Cn1nnnc1SCc1ccc(F)cc1	-11.4	-5.1	0.4	-4.9	55.8*	1.1
Cc1ccc(CO/N=C\Cc2snc(Sc3ncc(C(F)(F)F)cc3Cl)c2C#N)cc1	-12.0	-18.8	0.5	-4.1	51.7*	1.2
SMILES	Plk1 PBD FP	CYP2C9 inhib	CYP2C19 activ	PLK1 kinase inh	CYP2C19 inh	CYP2C9 activ
Cc1ccc(-c2noc(CN(C(=O)Cc3ccccc3)C(C)C)n2)cc1	6.8	77.8*	0.3	-5.8	74.5*	0.2
CCOc1ccc(Br)cc1S(=O)(=O)Nc1ccc(N2CCOCC2)cc1	-8.8	54.2*	0.4	-9.0	64.4*	0.5
COc1cc(OC)cc(C(=O)N/N=C/c2ccc(OC)c(COc3ccc4ccccc4c3)c2)c1	-8.0	4.5	0.9	-13.1	7.3	1
Cc1ccc(N(CC(=O)NCc2ccc3c(c2)OCO3)S(C)(=O)=O)cc1	23.9	45.4	0.4	-11.1	55.2*	0.5
Cc1ccc(-c2csc3nnc(SCC(=O)N4CCN(Cc5ccccc5)CC4)n23)cc1	-1.2	68.5*	0.4	-3.3	56.8*	0.3
CCOC(=O)c1[nH]c(COC(=O)CCOc2ccccc2OC)c(C(=O)OCC)c1C	3.9	11.0	1	-7.7	0.7	0.9
CCc1cccc(NC(=O)CCSCCC(=O)Nc2cccc(CC)c2)c1	5.5	61.5*	0.8	-39.9	22.8	0.4
O=C1CC(c2ccco2)Cc2nc(Nc3ccc(F)cc3)ncc21 (centres undefined)	-10.7	59.0*	0.4	7.4	55.9*	0.4
COC(=O)c1ccc(CNC(=O)CSc2nnc(COc3ccccc3)n2C)o1	16.8	14.9	0.9	-14.1	10.0	0.9
CCc1ccc(S(=O)(=O)Nc2c(C)nn(C)c2C)cc1	-10.0	19.9	0.2	-28.1	84.5*	0.8
COc1ccc(Cl)cc1Nc1nc(C)cc(=O)[nH]1	-19.2	4.9	1	-2.7	4.2	1
Cc1c(C(=O)Nc2ccncc2)oc2ccccc12	7.8	53.0*	0	-13.6	97.9*	0.5
Cc1ccc(-c2noc(CN(C(=O)CCCN3C(=O)c4ccccc4C3=O)C(C)C)n2)cc1	7.3	nt	nt	-13.4	nt	nt
CCCc1cc(=O)[nH]c(SCC(=O)Nc2c(C)cccc2C)n1	-16.9	36.0	0.6	-1.0	37.8	0.6
CCn1ncc(/C=N\NC(=O)c2ccc3c(c2)c(C)c(C)n3Cc2ccccc2)c1C	-9.0	92.9*	0.3	-6.2	73.4*	0.1
COc1ccc(N2CCN(Cc3oc(CO)cc(=O)c3O)CC2)cc1	-1.0	-4.7	1	-0.1	-2.4	1
CCOP(=O)(c1ccccc1)C1(O)CCCCC1 (centres undefined)	3.0	-14.3	1.1	-0.4	-10.8	1.1
O=C(c1cc2sccc2n1Cc1ccccc1)N1CCc2ccccc21	1.2	63.1*	0.9	-1.6	12.7	0.4
Cn1cc(-c2nnnn2-c2ccc(Cl)cc2)c(C(F)(F)F)n1	-6.2	39.7	0	0.0	100.3*	0.6
CCOC(=O)CN1CC23C=CC(O2)C(C(=O)NCc2ccc(C)cc2)C3C1=O (centres undefined)	20.1	-2.3	0.9	-0.9	6.9	1
COc1ccc(NC(=O)CNCCC2=CCCCC2)cc1	-20.6	-16.9	0.7	-6.8	29.1	1.2
CCN(Cc1ccccc1)C(=O)Cn1c(=O)n(CC(=O)NCc2ccco2)c(=O)c2sccc21	-4.0	82.4*	0.9	-6.8	14.8	0.2
